Test results as given in PubChem BioAssay (NCATS).
Inconclusive results are not listed. The source made the active and inactive calls. Unless noted, calls follow the shape of the dose curve; as a rule, active = well fitted curve in the direction sought with a large enough effect; inconclusive = small, poorly fitted or top-dose-only effect, or another doubt; inactive = no such curve, though single readings can be large; an effect the other way counts as inactive or inconclusive.

Columns and labels:
[1] = molecular target: Glucocorticoid receptor (Homo sapiens) (UniProt P04150); assay: qHTS assay for small molecule agonists of glucocorticoid receptor signaling (AID 588532; active = well fitted curve in the direction sought with a large enough effect in the signal ratio, with a control signal flat; the % refers to the signal ratio;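 also: 100% = dexamethasone at 0.1 µM and 0% = DMSO only wells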); conditions: HeLa MMTV-bla, beta-lactamase ratio, agonist, 18 h; stronger effect = higher value; percent of dexamethasone control, DMSO zero
In short: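 HeLa GRE-bla reporter cells; 18 h compound exposure at 37 C; 2 h CCF4 loading at room temperature; fluorescence at 460 and 530 nm; EC50 by Hill equation.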

[2] = molecular target: Glucocorticoid receptor (Homo sapiens) (UniProt P04150); assay: qHTS assay for small molecule antagonists of glucocorticoid receptor signaling (AID 588533; active = well fitted inhibition curve with a large enough effect in the signal ratio, with a control signal flat, not every such curve was filed as active; the % refers to the signal ratio; also: % is scaled to controls: 0 for no effect and ±100 for the full control effect); conditions: HeLa MMTV-bla, GRE beta-lactamase ratio, antagonist mode, 18 h; series mostly up to 76.8 µM
In short: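 Antagonist-mode qHTS: compound titrations added to GRE-bla HeLa cells, then dexamethasone 2 nM final; 18 h, 37 C. CCF4 FRET fluorescence normalized to dexamethasone and DMSO; IC50 from Hill fit.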

[3] = molecular target: Peroxisome proliferator-activated receptor gamma (Homo sapiens) (UniProt P37231); assay: qHTS assay for small molecule agonists of peroxisome proliferator-activated receptor gamma signaling (AID 588536; active = well fitted curve in the direction sought with a large enough effect in the signal ratio, with a control signal flat, not every such curve was filed as active; the % refers to the signal ratio;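 also: 0% = DMSO basal wells and 100% = rosiglitazone at 2 µM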); conditions: HEK293 PPARg-UAS-bla, beta-lactamase ratio, 16 h, percent of rosiglitazone response, DMSO as zero; series mostly up to 76.7 µM
In short: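 Compound treatment: 16 h, 37 C, HEK293 GeneBLAzer cells. Detection: CCF4, 2 h RT. Values: Hill-fit EC50, efficacy as % of 2 uM rosiglitazone.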

[4] = molecular target: Vitamin D3 receptor (Homo sapiens) (UniProt P11473); assay: qHTS assay for small molecule antagonists of vitamin D receptor signaling (AID 588541; calls by dose curve;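 also: receptor activated by calcitriol during compound treatment; % is scaled to controls: 0 for no effect and ±100 for the full control effect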); conditions: HEK293T VDR-UAS-bla, beta-lactamase ratio, antagonist mode; series mostly up to 76.7 µM
In short: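 VDR-UAS-bla HEK293T cells in 2% charcoal-stripped FBS were stimulated with 1-alpha,25-dihydroxyvitamin D3 (3 nM final) plus compound for 16 h at 37 C. The beta-lactamase CCF4 readout was normalized to 50 nM agonist and DMSO, and Hill fits gave IC50.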

[5] = molecular target: Vitamin D3 receptor (Homo sapiens) (UniProt P11473); assay: qHTS assay for small molecule agonists of vitamin D receptor signaling (AID 588543; calls by dose curve;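 also: 0% = DMSO basal and 100% = reference agonist control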); conditions: HEK293T VDR-UAS-bla, beta-lactamase ratio, 16 h; series mostly up to 76.8 µM
In short: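 VDR-UAS-bla HEK293T cells, 2000/well, 2% charcoal-stripped FBS; compound titration 16 h at 37 C; CCF4 beta-lactamase ratio read. Normalized to 50 nM 1-alpha,25-dihydroxyvitamin D3 (100%) and DMSO; Hill fit gives EC50, efficacy.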

[6] = qHTS assay for small molecule agonists of retinoid X receptor alpha signaling (AID 588544; calls by dose curve;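 as to activation: 0% = DMSO basal wells and 100% = reference agonist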); conditions: HEK293T RXRa-UAS-bla, beta-lactamase reporter, 18 h; 530 nm emission
[7] = molecular target: Retinoic acid receptor RXR-alpha (Homo sapiens) (UniProt P19793); assay: as above; conditions: HEK293T RXRa-UAS-bla, beta-lactamase reporter, 18 h; series mostly up to 76.7 µM
[8] = qHTS assay for small molecule antagonists of retinoid X receptor alpha signaling (AID 588546; active = well fitted inhibition curve with a large enough effect in the signal ratio, with a control signal flat, not every such curve was filed as active; the % refers to the signal ratio;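 also: cells stimulated with 9-cis-retinoic acid as agonist; % is scaled to controls: 0 for no effect and ±100 for the full control effect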); conditions: HEK293T RXRa-UAS-bla, beta-lactamase ratio, antagonist mode; measured here: W530 green channel, cytotoxicity proxy
In short: (§1)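 Beta-lactamase reporter inhibition, read as CCF4 fluorescence ratio (ex 405, em 460/530 nm) after 2 h at RT. HEK293T UAS-bla cells, 2500/well, were stimulated with 9-cis-RA at 500 or 100 nM final alongside test compound for 18 h at 37 C.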

[9] = molecular target: Retinoic acid receptor RXR-alpha (Homo sapiens) (UniProt P19793); assay: as above; conditions: HEK293T RXRa-UAS-bla, beta-lactamase ratio, antagonist mode
In short: as §1

[10] = qHTS assay for small molecule activators of the nuclear factor-kappa B (NF-kB) signaling pathway (AID 651749; active = well fitted activation curve with a large enough effect in the signal ratio; the % refers to the signal ratio; also: % of control where 0% means no effect); conditions: NF-kB-bla ME-180 cells, beta-lactamase FRET ratio, 16 h; activation: stronger effect = higher value
In short: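 In this qHTS format, compounds acting as activators increase NF-kB-driven beta-lactamase in ME-180 cells, measured as disrupted FRET after 16 hr exposure at 37C and 5% CO2.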

[11] = qHTS assay for environmental chemicals that activate the Aryl hydrocarbon Receptor (AhR) signaling pathway (AID 651777); conditions: 1A2-DRE human hepatoma cells, luciferase, 24 h; activation: stronger effect = higher value; also: % of control where 0% means no effect; nearly all actives have a fitted effect of over 15% in size
In short: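 Quantitative HTS in stably transfected human liver-derived cells whose luciferase gene sits downstream of the CYP1A2 promoter and dioxin response element. After 24 hr exposure at 37 C, One-Glo luminescence was measured.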

[12] = molecular target: Peroxisome proliferator-activated receptor alpha (Homo sapiens) (UniProt Q07869); assay: qHTS assay for small molecule agonists of the peroxisome proliferator-activated receptor alpha (PPARalpha) signaling pathway (AID 651778); conditions: PathHunter PPARalpha complementation, chemiluminescence, 6 h; max response: stronger effect = higher value; also: % of control where 0% means no effect
In short: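 Enzyme-fragment complementation assay in which ligand-bound PPARalpha translocates and forms an active enzyme that generates chemiluminescence. Cells were plated overnight, exposed to compound for 6 hr at 37 C, and then given detection reagent for 60 min at room temperature.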

[13] = qHTS assay for small molecule agonists of the antioxidant response element (ARE) signaling pathway measured by Nrf2-dependant transcriptional activity - cell viability counter screen (AID 720653; active = well fitted curve in the direction sought with a large enough effect in the repeat runs; an effect the other way counts as inactive or inconclusive; also: % is scaled to controls: 0 for no effect and ±100 for the full control effect); conditions: ARE-bla HepG2 viability, CellTiter-Glo ATP luminescence, 16 h; max response: stronger effect = lower value
In short: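 ARE-bla HepG2 cells treated with compounds for 16 h at 37C; this counter screen measures viability as intracellular ATP by CellTiter-Glo luminescence after 30 min at room temperature.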

[14] = qHTS assay for cell viability of HEK293 cells (AID 743288); conditions: ATP luminescence (CellTiter-Glo), 18 h; max response: stronger effect = lower value; also: % is scaled to controls: 0 for no effect and ±100 for the full control effect; nearly all actives have a fitted effect of over 50% in size
In short: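 Steps: plate 2,000 parental HEK293 cells per well; incubate ≥5 h, 37 C; add compounds in DMSO; incubate 18 h, 37 C; add CellTiter-Glo; wait 30 min at room temperature; read luminescence.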

[15] = qHTS assay for cell viability of the p53RE-bla HCT-116 cell line (AID 743292); conditions: p53RE-bla HCT-116 viability, ATP luminescence, 16 h; series mostly up to 95 µM; also: % is scaled to controls: 0 for no effect and ±100 for the full control effect; nearly all actives have a fitted effect of over 55% in size
In short: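 Viability of compound-treated p53RE-bla HCT-116 cells is taken from ATP-dependent luciferase luminescence. Treatment lasts 16 h at 37 C after a 5 h settling period; detection follows 30 min at room temperature.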

[16] = molecular target: Nuclear receptor subfamily 1 group I member 2 (Rattus norvegicus) (UniProt Q9R1A7); assay: qHTS assay for small molecule activators of the rat pregnane X receptor (rPXR) signaling pathway (AID 651751; call rule not given here; also: 0% is about no effect); conditions: rPXR reporter cells, luciferase (One-Glo), 24 h
[17] = qHTS assay for small molecule activators of the human pregnane X receptor (PXR) signaling pathway (AID 720659; call rule not given here; also: 0% is about no effect); conditions: DPX-2 HepG2 CYP3A4-luciferase, 24 h; series mostly up to 92.3 µM
[18] = molecular target: Thyroid hormone receptor beta (Homo sapiens) (UniProt P10828); assay: qHTS assay for small molecule agonists of thyroid hormone receptor beta signaling (AID 588545; calls by dose curve); conditions: TR-UAS-bla GripTite HEK 293, beta-lactamase ratio, agonist mode, 18 h; series mostly up to 76.7 µM
In short: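 Agonist-mode beta-lactamase reporter assay, HEK 293 cells, 2% charcoal/dextran FBS; cells plated 4 hrs, compound 18 hrs at 37 C, CCF4 2 hrs RT. Normalized to 10 nM T3 (100%) and DMSO (0%); Hill fit gives EC50, efficacy.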

[19] = qHTS assay for small molecule agonists of the antioxidant response element (ARE) signaling pathway measured by Nrf2-dependant transcriptional activity (AID 720636; active = well fitted curve in the direction sought with a large enough effect in the repeat runs; an effect the other way counts as inactive or inconclusive; also: % of control where 0% means no effect); conditions: ARE-luc HepG2, Nrf2 luciferase reporter, 16 h; series mostly up to 92.4 µM
In short: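 Quantitative HTS format in HepG2 cells stably expressing an ARE-luciferase reporter; 16 hr compound treatment at 37 C, luciferase signal detected with ONE-Glo.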

Sequence of Vitamin D3 receptor (Homo sapiens) (P11473 whole entry, looked up): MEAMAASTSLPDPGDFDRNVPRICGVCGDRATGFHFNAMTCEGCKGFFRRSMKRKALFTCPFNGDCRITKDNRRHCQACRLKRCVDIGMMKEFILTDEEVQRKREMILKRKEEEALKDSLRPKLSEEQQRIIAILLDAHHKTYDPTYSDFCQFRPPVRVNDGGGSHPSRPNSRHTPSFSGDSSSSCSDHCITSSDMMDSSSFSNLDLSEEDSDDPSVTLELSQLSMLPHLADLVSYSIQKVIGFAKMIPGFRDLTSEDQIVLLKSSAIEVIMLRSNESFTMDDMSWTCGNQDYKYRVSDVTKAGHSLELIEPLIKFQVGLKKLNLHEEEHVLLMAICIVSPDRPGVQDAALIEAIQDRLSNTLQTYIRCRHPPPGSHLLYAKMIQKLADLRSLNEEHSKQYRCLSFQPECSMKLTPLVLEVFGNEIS
Sequence of Glucocorticoid receptor (Homo sapiens) (P04150 whole entry, looked up): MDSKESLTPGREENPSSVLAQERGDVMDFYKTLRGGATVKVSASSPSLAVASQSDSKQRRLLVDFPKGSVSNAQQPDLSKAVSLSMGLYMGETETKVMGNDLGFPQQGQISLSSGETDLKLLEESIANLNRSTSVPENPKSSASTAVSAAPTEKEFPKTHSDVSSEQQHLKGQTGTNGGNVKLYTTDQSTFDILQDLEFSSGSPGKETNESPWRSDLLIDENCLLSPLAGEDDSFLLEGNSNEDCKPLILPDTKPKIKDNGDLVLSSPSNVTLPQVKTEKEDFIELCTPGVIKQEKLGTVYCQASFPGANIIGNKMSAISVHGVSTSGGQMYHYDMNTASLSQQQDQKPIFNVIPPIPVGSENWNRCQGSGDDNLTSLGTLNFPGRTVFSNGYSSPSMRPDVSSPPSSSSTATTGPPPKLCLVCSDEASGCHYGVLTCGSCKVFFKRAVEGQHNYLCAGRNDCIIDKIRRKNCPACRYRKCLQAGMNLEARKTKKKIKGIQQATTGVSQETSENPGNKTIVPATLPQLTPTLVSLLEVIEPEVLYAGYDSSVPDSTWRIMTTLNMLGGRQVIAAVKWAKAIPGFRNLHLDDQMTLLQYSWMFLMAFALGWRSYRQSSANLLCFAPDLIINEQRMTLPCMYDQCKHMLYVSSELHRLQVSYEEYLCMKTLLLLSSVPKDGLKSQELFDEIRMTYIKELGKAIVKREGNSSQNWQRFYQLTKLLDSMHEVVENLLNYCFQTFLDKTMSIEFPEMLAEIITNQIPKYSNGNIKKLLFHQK
Sequence of Nuclear receptor subfamily 1 group I member 2 (Rattus norvegicus) (Q9R1A7 whole entry, looked up): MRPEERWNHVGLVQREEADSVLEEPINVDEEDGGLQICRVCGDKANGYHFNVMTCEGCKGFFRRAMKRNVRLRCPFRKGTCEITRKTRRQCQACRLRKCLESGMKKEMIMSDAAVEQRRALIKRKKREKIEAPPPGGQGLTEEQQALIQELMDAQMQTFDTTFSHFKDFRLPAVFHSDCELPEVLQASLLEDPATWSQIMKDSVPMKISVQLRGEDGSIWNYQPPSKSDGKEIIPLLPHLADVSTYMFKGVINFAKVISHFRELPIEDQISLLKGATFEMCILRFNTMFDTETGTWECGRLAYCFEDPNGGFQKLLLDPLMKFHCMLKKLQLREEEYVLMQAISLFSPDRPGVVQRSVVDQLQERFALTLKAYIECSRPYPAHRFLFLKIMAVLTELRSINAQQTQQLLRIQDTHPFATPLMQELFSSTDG
Sequence of Peroxisome proliferator-activated receptor gamma (Homo sapiens) (P37231 whole entry, looked up): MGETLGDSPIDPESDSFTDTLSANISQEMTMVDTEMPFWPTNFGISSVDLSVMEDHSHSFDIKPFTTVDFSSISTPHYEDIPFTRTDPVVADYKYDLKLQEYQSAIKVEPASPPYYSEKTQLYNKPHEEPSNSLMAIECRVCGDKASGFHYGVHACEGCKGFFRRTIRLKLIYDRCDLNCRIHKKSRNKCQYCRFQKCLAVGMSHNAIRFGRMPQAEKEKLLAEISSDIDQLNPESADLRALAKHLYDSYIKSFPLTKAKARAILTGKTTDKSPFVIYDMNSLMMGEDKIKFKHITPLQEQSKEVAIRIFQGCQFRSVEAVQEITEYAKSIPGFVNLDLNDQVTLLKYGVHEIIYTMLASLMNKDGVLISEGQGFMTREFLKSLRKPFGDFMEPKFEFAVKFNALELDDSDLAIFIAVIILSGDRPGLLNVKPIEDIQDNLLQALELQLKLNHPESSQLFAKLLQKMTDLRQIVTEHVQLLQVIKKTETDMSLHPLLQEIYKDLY
Sequence of Thyroid hormone receptor beta (Homo sapiens) (P10828 whole entry, looked up): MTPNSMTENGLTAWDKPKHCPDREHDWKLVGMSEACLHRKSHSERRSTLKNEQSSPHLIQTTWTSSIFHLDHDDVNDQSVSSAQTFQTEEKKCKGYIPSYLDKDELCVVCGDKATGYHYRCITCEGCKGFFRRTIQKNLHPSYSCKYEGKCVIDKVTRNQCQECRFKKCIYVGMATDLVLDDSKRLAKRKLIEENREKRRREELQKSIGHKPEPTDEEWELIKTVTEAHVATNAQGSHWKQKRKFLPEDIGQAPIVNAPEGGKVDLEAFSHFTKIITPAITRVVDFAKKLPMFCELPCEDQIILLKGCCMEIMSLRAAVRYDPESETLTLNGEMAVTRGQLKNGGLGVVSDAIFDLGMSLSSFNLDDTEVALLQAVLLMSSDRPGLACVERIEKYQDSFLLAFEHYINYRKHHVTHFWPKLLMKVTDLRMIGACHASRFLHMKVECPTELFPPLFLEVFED
Sequence of Peroxisome proliferator-activated receptor alpha (Homo sapiens) (Q07869 whole entry, looked up, the tested form may be a part): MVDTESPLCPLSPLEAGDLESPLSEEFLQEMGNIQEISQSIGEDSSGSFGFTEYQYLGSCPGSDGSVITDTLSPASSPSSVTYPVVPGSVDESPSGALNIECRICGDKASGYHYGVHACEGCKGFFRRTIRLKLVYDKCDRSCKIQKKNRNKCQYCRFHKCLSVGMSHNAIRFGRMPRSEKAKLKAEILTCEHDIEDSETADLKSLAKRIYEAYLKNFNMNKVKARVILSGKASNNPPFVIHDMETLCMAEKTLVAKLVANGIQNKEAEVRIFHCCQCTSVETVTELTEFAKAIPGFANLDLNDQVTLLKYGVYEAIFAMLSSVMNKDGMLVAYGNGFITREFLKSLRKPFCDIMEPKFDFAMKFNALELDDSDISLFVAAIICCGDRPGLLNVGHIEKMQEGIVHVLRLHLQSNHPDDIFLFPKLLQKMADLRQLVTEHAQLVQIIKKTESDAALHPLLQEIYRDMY
Sequence of Retinoic acid receptor RXR-alpha (Homo sapiens) (P19793 whole entry, looked up): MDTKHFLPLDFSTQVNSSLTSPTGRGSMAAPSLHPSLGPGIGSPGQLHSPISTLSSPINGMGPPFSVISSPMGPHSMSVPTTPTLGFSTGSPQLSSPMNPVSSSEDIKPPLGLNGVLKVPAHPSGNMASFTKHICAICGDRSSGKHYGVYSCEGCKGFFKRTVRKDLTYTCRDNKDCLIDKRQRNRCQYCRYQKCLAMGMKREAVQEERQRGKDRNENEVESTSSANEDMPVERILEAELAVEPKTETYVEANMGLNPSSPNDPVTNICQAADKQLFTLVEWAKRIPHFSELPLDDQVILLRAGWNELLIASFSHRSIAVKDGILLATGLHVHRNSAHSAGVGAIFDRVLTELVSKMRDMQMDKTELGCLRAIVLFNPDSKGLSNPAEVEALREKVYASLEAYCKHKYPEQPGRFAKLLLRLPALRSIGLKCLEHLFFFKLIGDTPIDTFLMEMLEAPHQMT

CCCCC(CC)COC(=O)/C=C\C(=O)OCC(CC)CCCC (stereo not given)
inactive: activation [1] -2.45% | Potency [2] | outcome [3] | Potency [4] | outcome [5] | Potency [7] | max response [9] 1.08% | activation [10] 0.118% | activation [11] 0.172% | max response [12] -0.882% | max response [13] -2.59% | max response [14] -2.82% | Potency [15] | max response [16] -1.19% | outcome [17]
-16.2%: max response [8]
1.27%: max response [6]

C1=C/CC/C=C/CC/C=C/CC/1
inactive: activation [1] 2.01% | Potency [2] | outcome [3] | Potency [4] | outcome [5] | Potency [18] | max response [9] -14.4% | activation [10] 0.104% | max response [12] 0.0417% | max response [13] -8.56% | max response [14] -8.62% | Potency [15] | max response [16] 13.1% | outcome [17]
5.63%: max response [8]

COC(=O)CSc1cc(N=c2sc(=O)n3n2CCCC3)c(F)cc1Cl
inactive: activation [1] -2.45% | Potency [2] | outcome [3] | Potency [4] | outcome [5] | activation [11] -2.58% | max response [12] 0.865% | Potency [19] | max response [13] 8.69% | max response [14] 4.83%

CCCCCCOCCOCCO
-13.6%: max response [8]
inactive: activation [1] -12.5% | Potency [2] | outcome [3] | Potency [7] | Potency [18] | max response [9] 2.18% | activation [11] -0.48% | max response [12] 0.465% | Potency [19] | max response [13] -7.8% | max response [14] -5.42% | Potency [15] | max response [16] -1.74% | outcome [17]
-8.61%: max response [6]

C[Si]1(C)O[Si](C)(C)O[Si](C)(C)O1
-4.52%: max response [6]
inactive: outcome [3] | Potency [4] | outcome [5] | Potency [7] | Potency [18] | max response [9] 2.26% | activation [10] -0.149% | activation [11] 1% | max response [12] 0.478% | Potency [19] | max response [13] -2.26% | max response [14] -1.41% | Potency [15] | max response [16] -5.54% | outcome [17]
-6.48%: max response [8]
